“And” between values parts separate entries of the source, which are not always exact repeats. Equal values may be shown once. Compounds without any hit were thinned out: in the full panel of roughly 79,000, 15% have a hit. The source made the active and inactive calls. Cut-off read from the data, not from the text of the source: active = growth inhibition above about 70%; inactive = the rest.
Columns and labels:
[1] = NCI Yeast Anticancer Drug Screen. Data for the rad50 strain (AID 155);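 note: 0% = growth of vehicle-only cultures of the same strain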; conditions: S. cerevisiae rad50 strain growth inhibition, stronger effect = higher value; at 50.0 µM unless noted
Procedure, shortened: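 Growth of the mutant yeast was measured after compound exposure and referenced to vehicle-treated cultures.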

[2] = NCI Yeast Anticancer Drug Screen. Data for the mec2-1 strain (AID 157); conditions: S. cerevisiae mec2-1 strain, stronger effect = higher value; at 50.0 µM unless noted
Procedure, shortened: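 Strain: mec2-1 (DNA repair/cell cycle alteration). Compound exposure, then growth measured; inhibition expressed relative to vehicle.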

[3] = NCI Yeast Anticancer Drug Screen. Data for the sgs1 mgt1 strain (AID 161);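 note: 0% = growth of cultures given vehicle only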; conditions: S. cerevisiae sgs1 mgt1 strain, stronger effect = higher value; at 50.0 µM unless noted
Procedure, shortened: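 Test agents were incubated with a DNA-repair-mutant yeast strain. Growth was then read and compared against vehicle-treated controls.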

[4] = NCI Yeast Anticancer Drug Screen. Data for the cln2 rad14 strain (AID 165);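 note: 0% = growth equal to vehicle treated cultures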; conditions: S. cerevisiae cln2 rad14 strain, stronger effect = higher value; at 50.0 µM unless noted
Procedure, shortened: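 Compounds are applied to the cln2 rad14 yeast strain, and growth is then compared with that of vehicle-treated cultures to give inhibition.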

[5] = NCI Yeast Anticancer Drug Screen. Data for the bub3 strain (AID 167); conditions: S. cerevisiae bub3 mutant strain, stronger effect = higher value; at 50.0 µM unless noted
Procedure, shortened: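 Whole-cell yeast assay. The mutant strain was incubated with compounds, and growth inhibition was determined by comparison with vehicle-treated cells.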

[6] = NCI Yeast Anticancer Drug Screen. Data for the mlh1 rad18 strain (AID 175); conditions: S. cerevisiae mlh1 rad18 strain growth inhibition, stronger effect = higher value; at 50.0 µM unless noted
Procedure, shortened: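 Read-out is yeast growth inhibition, calculated against vehicle-only controls. The compound was applied to a strain engineered with DNA damage repair alterations.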

Measured: growth inhibition

O=C1c2cccc3c([N+](=O)[O-])ccc(c23)C(=O)N1Cc1cccnc1
active: [1] 99.3% | [2] 99.7% | [3] 99.5% | [4] 99.3% | [5] 99.3% | [6] 99.4%

O=C(c1ccccc1)N1c2ccc([N+](=O)[O-])cc2Sc2cc([N+](=O)[O-])ccc21
inactive: [1] 16.7% | [2] -3.45% | [3] 33.6% | [4] 8.35% | [5] -10.7% | [6] 13.1%

O=C1Nc2cc(Br)ccc2C1=O
inactive: [1] 7.5% | [2] 23.1% | [3] 2% | [4] 11.8% | [5] 10.4% | [6] 15.2%

O=C(O)c1nc2cn1/C=C\C=NCC1=CN3C=CC=NC3(C(=O)O)N1C2 (stereo not drawn)
inactive: [1] -14.6% | [2] -2.95% | [3] -12.4% | [4] -43.2% | [5] 1.05% | [6] -18.9%

CC(=O)Nc1ccc2ccccc2c1[N+](=O)[O-]
inactive: [1] -11.1% | [2] -14.4% | [3] -17.4% | [4] -64.5% | [5] -35.8% | [6] 15.7%

CCCCCCCCCCCCCCCCC(C#N)C(=O)O (stereo not drawn)
inactive: [1] -14.4% | [2] 0.95% | [3] -18.2% | [4] -1% | [5] -22.8% | [6] -18.9%

COc1ccc(/C=N/NC(=O)c2sc(=S)n(-c3ccccc3)c2N)cc1
inactive: [1] 2.9% | [2] -0.45% | [3] -40.1% | [4] -16.9% | [5] -17.1% | [6] -7.5%

CC(=O)/C=C/N1CCOCC1
inactive: [1] 3.25% | [2] -9.55% | [3] -9.6% | [4] -16.9% | [5] 19.6% | [6] -5.65%

Cc1noc(NS(=O)(=O)c2ccc(Nc3nc(CC(=O)Nc4ccccc4)cs3)cc2)c1C
inactive: [1] 18.4% | [2] -19.1% | [3] 17.2% | [4] 12.7% | [5] -17.1% | [6] 9.2%

O=C1OC(=O)C2C3CC(C(Br)C3Br)C12 (stereo not drawn)
inactive: [1] 3.8% | [2] -14.4% | [3] 7.8% | [4] -36.5% | [5] -1.2% | [6] 21.5%

O=[N+]([O-])c1ccc(C[n+]2ccccc2)cc1
inactive: [1] -1.25% and 31.9% | [2] 13.2% and -3.9% | [3] -4.2% and -1.45% | [4] -15.8% and 16.4% | [5] -6.95% and -2.65% | [6] -18.2% and 13.7%

O=C(O)C1CCC(=O)N1Cc1c[nH]c2ccccc12 (stereo not drawn)
inactive: [1] -2.2% | [2] -7.4% | [3] -10.2% | [4] -0.15% | [5] 15.4% | [6] -10.8%

CNC(=O)C(C)NC(=O)C(Cc1ccccc1)NC(=O)c1ccccc1 (stereo not drawn)
inactive: [1] -33% | [2] -52.7% | [3] -6.45% | [4] 15.4% | [5] 5.2% | [6] -11.7%

Brc1ccc2c(ccc3c2nnc2ncnn23)c1
inactive: [1] 42.5% | [2] 22.4% | [3] 16.9% | [4] 10.7% | [5] -1.55% | [6] 42.2%

O=C1CCC(=O)N1N1C(=O)CCC1=O
inactive: [1] -9.65% | [2] -24.2% | [3] -10.4% | [4] 7.05% | [5] -23.2% | [6] 3.35%

CC(=O)OCC1OC(n2c(=O)[nH]c(=O)c3n[nH]nc32)C(OC(C)=O)C(OC(C)=O)C1OC(C)=O (stereo not drawn)
inactive: [1] -4.2% | [2] 7.15% | [3] 3.4% | [4] 24.9% | [5] -1.05% | [6] -4.35%

Cc1nc2ccccc2c2ccc([N+](=O)[O-])cc12
inactive: [1] 13.5% | [2] 4.45% | [3] 0.25% | [4] -31.1% | [5] -4.6% | [6] 12.3%

C=CCCn1nc(-c2ccccc2)oc1=O
inactive: [1] -8.35% | [2] -28.5% | [3] -19.2% | [4] -2.75% | [5] -26.9% | [6] 6.1%

CC(O)c1cccc(NC(=O)NC2CCCCC2)c1 (stereo not drawn)
inactive: [1] -2.55% | [2] 28.1% | [3] 10.8% | [4] -6.1% | [5] 29.4% | [6] 27.8%

CCOC(=O)/C=C/CCC(C)(C)COC(C)=O
inactive: [1] -10.1% | [2] -1.4% | [3] -36.9% | [4] -49.8% | [5] 0.05% | [6] -31.9%

O=C(Nc1ccccc1)Nc1ccc2c(c1)oc1ccccc12
inactive: [1] 8.85% | [2] 6.7% | [3] 9.6% | [4] 28% | [5] 10.9% | [6] 25.6%

NCC(=O)c1ccc2cc(Br)c3ccccc3c2c1
inactive: [1] 5.7% | [2] 0.45% | [3] -1.2% | [4] 17.9% | [5] 12.4% | [6] 0.15%

CCOC(=O)c1ccc(N)nc1
inactive: [1] -3.75% | [2] -3.3% | [3] 5.35% | [4] -13% | [5] 7.95% | [6] 18.6%

Source: PubChem BioAssay (NCI)
